We go through one molecule from ChEMBL document CHEMBL2218924, “A broad activity screen in support of a chemogenomic map for kinase signalling research and drug discovery” (Biochem J, 2013).

Assay [1] deals with T1, Serine/threonine-protein kinase TBK1 (Homo sapiens) (UniProt Q9UHD2).
T1 sequence (whole entry): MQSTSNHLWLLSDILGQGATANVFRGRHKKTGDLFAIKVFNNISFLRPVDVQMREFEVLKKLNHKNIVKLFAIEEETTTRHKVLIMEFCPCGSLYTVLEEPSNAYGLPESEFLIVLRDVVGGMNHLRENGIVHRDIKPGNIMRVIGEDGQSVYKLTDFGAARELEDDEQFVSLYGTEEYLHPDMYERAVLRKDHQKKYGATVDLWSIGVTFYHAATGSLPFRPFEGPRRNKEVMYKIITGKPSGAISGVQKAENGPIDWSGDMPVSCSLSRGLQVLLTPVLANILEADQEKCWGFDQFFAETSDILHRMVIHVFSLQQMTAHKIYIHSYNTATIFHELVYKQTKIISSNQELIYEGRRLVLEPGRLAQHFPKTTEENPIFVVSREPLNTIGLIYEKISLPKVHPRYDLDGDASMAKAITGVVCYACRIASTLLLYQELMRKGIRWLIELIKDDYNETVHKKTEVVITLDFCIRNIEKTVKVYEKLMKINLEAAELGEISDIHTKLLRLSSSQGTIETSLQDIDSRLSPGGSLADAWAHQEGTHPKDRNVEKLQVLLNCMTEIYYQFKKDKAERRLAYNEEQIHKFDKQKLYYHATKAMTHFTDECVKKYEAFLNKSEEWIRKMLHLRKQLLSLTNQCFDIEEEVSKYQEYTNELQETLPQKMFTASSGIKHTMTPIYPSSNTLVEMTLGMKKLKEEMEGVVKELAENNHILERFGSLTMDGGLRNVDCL
Conditions: at 10 µM.

Assay [2] deals with T2, TGF-beta receptor type-1 (Homo sapiens) (UniProt P36897).
T2 sequence (whole entry): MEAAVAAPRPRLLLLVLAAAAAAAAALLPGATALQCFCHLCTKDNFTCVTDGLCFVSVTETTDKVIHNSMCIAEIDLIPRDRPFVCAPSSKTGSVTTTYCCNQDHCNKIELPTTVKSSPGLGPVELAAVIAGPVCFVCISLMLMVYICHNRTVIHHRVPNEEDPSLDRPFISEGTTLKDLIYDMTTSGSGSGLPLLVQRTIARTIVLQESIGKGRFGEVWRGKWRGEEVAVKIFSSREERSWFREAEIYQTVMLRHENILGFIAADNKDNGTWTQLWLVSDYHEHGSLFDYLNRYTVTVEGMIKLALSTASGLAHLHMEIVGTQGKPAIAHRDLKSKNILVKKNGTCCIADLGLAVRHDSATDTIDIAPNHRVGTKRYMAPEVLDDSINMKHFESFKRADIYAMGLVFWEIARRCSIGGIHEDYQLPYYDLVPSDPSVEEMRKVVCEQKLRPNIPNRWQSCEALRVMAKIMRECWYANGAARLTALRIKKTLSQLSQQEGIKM
The following applies: at 1 µM.

In assay [3] the target is T2, TGF-beta receptor type-1 (Homo sapiens). The following applies: at 10 µM.
Assay [4] addresses T3, Inhibitor of nuclear factor kappa-B kinase subunit alpha (Homo sapiens) (UniProt O15111).
T3 sequence (whole entry): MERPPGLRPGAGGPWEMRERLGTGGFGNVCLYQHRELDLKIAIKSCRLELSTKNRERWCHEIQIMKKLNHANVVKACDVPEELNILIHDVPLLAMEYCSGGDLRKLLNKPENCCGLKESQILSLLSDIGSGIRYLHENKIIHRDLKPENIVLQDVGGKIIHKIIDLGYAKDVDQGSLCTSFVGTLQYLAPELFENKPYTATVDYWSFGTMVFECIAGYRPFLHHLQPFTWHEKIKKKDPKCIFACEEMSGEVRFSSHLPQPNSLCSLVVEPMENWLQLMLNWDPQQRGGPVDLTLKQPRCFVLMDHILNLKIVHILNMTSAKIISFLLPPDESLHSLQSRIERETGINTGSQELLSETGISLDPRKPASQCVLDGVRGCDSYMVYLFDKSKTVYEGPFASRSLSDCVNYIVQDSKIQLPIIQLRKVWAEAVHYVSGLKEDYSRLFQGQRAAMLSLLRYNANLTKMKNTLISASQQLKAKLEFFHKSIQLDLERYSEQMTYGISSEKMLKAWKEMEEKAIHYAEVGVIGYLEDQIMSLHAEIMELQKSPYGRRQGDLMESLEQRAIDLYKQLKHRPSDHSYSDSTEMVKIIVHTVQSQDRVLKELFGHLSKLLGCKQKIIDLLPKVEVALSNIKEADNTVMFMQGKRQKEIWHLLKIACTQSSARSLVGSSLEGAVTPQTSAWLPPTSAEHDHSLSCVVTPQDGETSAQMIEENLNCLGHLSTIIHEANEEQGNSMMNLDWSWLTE
The following applies: at 1 µM.

Assay [5] deals with T3, Inhibitor of nuclear factor kappa-B kinase subunit alpha (Homo sapiens). Conditions: at 10 µM.
Assay [6] deals with T4, Inhibitor of nuclear factor kappa-B kinase subunit beta (Homo sapiens) (UniProt O14920).
T4 sequence (whole entry): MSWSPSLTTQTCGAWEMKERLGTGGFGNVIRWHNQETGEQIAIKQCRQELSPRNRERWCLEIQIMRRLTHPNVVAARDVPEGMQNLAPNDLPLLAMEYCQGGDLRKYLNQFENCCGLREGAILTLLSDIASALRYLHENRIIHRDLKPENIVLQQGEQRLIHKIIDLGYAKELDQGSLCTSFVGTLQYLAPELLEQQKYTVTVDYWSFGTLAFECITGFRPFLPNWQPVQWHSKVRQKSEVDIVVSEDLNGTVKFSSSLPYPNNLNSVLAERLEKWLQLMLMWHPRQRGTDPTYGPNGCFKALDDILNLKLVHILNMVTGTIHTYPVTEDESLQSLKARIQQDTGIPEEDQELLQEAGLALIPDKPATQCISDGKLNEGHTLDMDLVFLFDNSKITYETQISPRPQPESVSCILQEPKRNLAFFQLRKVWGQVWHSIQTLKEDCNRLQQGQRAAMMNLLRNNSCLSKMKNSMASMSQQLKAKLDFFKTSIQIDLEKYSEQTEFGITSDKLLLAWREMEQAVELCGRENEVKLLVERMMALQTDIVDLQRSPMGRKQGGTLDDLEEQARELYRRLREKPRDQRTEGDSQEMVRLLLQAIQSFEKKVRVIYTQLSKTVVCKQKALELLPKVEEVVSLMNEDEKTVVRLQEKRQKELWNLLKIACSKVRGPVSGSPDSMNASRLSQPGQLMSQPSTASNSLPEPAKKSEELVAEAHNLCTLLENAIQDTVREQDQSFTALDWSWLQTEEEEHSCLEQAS
Conditions: at 1 µM.

Assay [7] deals with T4, Inhibitor of nuclear factor kappa-B kinase subunit beta (Homo sapiens). Conditions: at 10 µM.

Molecules are shown by their SMILES.

As usually defined, the residual activity is the signal under treatment as a percentage of the control signal. A high value points to a small loss of activity. As to `N#CC(C#N)=C(N)/C(C#N)=C/c1ccc(O)cc1`, the residual activity stood at 72% in assay [1]; 91% in assay [2]; 91% in assay [3]; 96% in assay [4]; 92% in assay [5]; 99% in assay [6]. The same molecule displayed a residual activity in assay [7] of 93%.
